# PubChem BioAssay (NCI)
# This is part of a sample that, as a whole, favours compounds with a hit. Of some 79,000 tested, about 15% had one in any assay. A number with no mark means an inactive call. Calls of active or inactive are those of the source. No stated cut-off is given here; in the data, active means growth inhibition above about 70%; inactive means the rest.
# How the values were obtained:
# [1] = NCI Yeast Anticancer Drug Screen. Data for the rad52 strain (AID 147);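 further: 0% = growth of vehicle-treated control cultures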; conditions: S. cerevisiae rad52 mutant growth inhibition, active compounds read high
# How it was run: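 Yeast strain carrying a DNA damage repair alteration was exposed to test compounds. Growth inhibition was measured relative to vehicle-treated controls.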
# [2] = NCI Yeast Anticancer Drug Screen. Data for the wt1 strain (AID 149);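 further: 0% = growth of vehicle-treated wt1 cultures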; conditions: S. cerevisiae wt1 strain (SPY 50644) growth inhibition, active compounds read high
# How it was run: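 Growth inhibition read against vehicle controls after compound exposure of the wt1 yeast strain.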
# [3] = NCI Yeast Anticancer Drug Screen. Data for the rad50EPP+ strain (AID 151);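 further: 0% = growth of vehicle-treated control cultures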; conditions: S. cerevisiae rad50 mutant strain, active compounds read high
# How it was run: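 Yeast strain carrying rad50 alteration (rad50EPP+) exposed to compounds; growth inhibition measured relative to vehicle-treated controls.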
# [4] = NCI Yeast Anticancer Drug Screen. Data for the mgt1 strain (AID 153); conditions: S. cerevisiae mgt1 mutant growth inhibition, active compounds read high
# How it was run: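 Yeast mgt1 strain (DNA repair/cell-cycle alteration panel) exposed to compounds; growth inhibition measured relative to vehicle-treated controls.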
# [5] = NCI Yeast Anticancer Drug Screen. Data for the rad50 strain (AID 155);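 further: 0% = growth of vehicle-only cultures of the same strain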; conditions: S. cerevisiae rad50 strain growth inhibition, active compounds read high
# How it was run: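 Readout: growth inhibition relative to vehicle-treated cultures. Compound exposure was carried out in a genetically defined yeast strain deficient in DNA damage repair.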
# [6] = NCI Yeast Anticancer Drug Screen. Data for the mec2-1 strain (AID 157); conditions: S. cerevisiae mec2-1 strain, active compounds read high
# How it was run: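 mec2-1 yeast strain, carrying an alteration in DNA damage repair or cell cycle control, was exposed to compounds; growth inhibition was measured relative to vehicle-treated controls.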
# [7] = NCI Yeast Anticancer Drug Screen. Data for the rad14 strain (AID 159);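 further: 0% = growth of vehicle-treated control cultures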; conditions: S. cerevisiae rad14 strain growth inhibition, active compounds read high
# How it was run: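 Growth inhibition vs vehicle controls; genetically altered yeast strain (DNA damage repair defect) treated with test compounds.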
# [8] = NCI Yeast Anticancer Drug Screen. Data for the sgs1 mgt1 strain (AID 161);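 further: 0% = growth of cultures given vehicle only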; conditions: S. cerevisiae sgs1 mgt1 strain, active compounds read high
# How it was run: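 Yeast cells carrying a defined DNA-repair defect were exposed to test compounds. Growth inhibition was measured relative to vehicle-treated controls.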
# [9] = NCI Yeast Anticancer Drug Screen. Data for the CLN2oe strain (AID 163);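 further: 0% = growth of vehicle-only control cultures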; conditions: S. cerevisiae CLN2oe strain, active compounds read high
# How it was run: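 Yeast cells carrying a defined cell-cycle control alteration were exposed to test compounds. Growth inhibition was scored against vehicle-treated control cultures.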
# [10] = NCI Yeast Anticancer Drug Screen. Data for the cln2 rad14 strain (AID 165);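 further: 0% = growth equal to vehicle treated cultures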; conditions: S. cerevisiae cln2 rad14 strain, active compounds read high
# How it was run: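 Yeast carrying cln2 and rad14 alterations (cell cycle control and DNA damage repair) were exposed to compounds. Growth inhibition was measured against vehicle-treated controls.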
# [11] = NCI Yeast Anticancer Drug Screen. Data for the bub3 strain (AID 167); conditions: S. cerevisiae bub3 mutant strain, active compounds read high
# How it was run: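 Readout: yeast growth inhibition, expressed relative to vehicle-only wells. The test organism is a mutant strain from a panel with lesions in DNA repair or checkpoint genes.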
# [12] = NCI Yeast Anticancer Drug Screen. Data for the wt2 strain (AID 169);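 further: 0% = growth of vehicle-treated yeast cultures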; conditions: S. cerevisiae wt2 strain growth inhibition, active compounds read high
# How it was run: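 Yeast cells were exposed to test compounds, and growth inhibition was measured relative to vehicle-treated controls.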
# [13] = NCI Yeast Anticancer Drug Screen. Data for the mlh1 strain (AID 171);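 further: 0% = growth of vehicle-treated control cultures of the same strain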; conditions: S. cerevisiae mlh1 strain growth inhibition, active compounds read high
# How it was run: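 Yeast carrying a defined genetic alteration in DNA damage repair or cell cycle control were exposed to test compounds. Growth inhibition was measured relative to vehicle-treated controls.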
# [14] = NCI Yeast Anticancer Drug Screen. Data for the sgs1 strain (AID 173);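 further: 0% = growth of vehicle-only control cultures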; conditions: S. cerevisiae sgs1 mutant, active compounds read high
# How it was run: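 Yeast mutant strains carrying defined defects in DNA damage repair or cell cycle control were exposed to test compounds. Growth inhibition was scored against vehicle-treated controls.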
# [15] = NCI Yeast Anticancer Drug Screen. Data for the mlh1 rad18 strain (AID 175); conditions: S. cerevisiae mlh1 rad18 strain growth inhibition, active compounds read high
# How it was run: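 Growth inhibition of the yeast strain was measured after compound exposure and expressed relative to vehicle-treated controls. The strain carries defined defects in DNA damage repair.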
# [16] = NCI Yeast Anticancer Drug Screen. Data for the rad18 strain (AID 177); conditions: S. cerevisiae rad18 mutant growth inhibition, active compounds read high
# How it was run: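 Yeast carrying a defined DNA damage repair alteration were exposed to compounds. Growth inhibition was expressed relative to vehicle-treated controls.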
# [17] = at 5.0 µM (retest, dose inferred, filed as 0.5)
# [18] = at 50.0 µM (retest, dose inferred, filed as 5.0)
smiles,measurement,setting,value
O=C(c1cc(=O)c2ccc(O)cc2o1)c1ccc(Cl)cc1Cl,growth inhibition,[1]; at 1.2 µM,-31%
same,growth inhibition,[1]; at 3.7 µM,-32%
same,growth inhibition,[1]; at 11.0 µM,8%
same,growth inhibition,[1]; at 33.0 µM,90% (active)
same,growth inhibition,[1]; at 100.0 µM,92% (active)
same,growth inhibition,[2]; at 1.2 µM,-6%
same,growth inhibition,[2]; at 3.7 µM,1%
same,growth inhibition,[2]; at 11.0 µM,-2%
same,growth inhibition,[2]; at 33.0 µM,75% (active)
same,growth inhibition,[2]; at 100.0 µM,92% (active)
same,growth inhibition,[3]; at 1.2 µM,-23%
same,growth inhibition,[3]; at 3.7 µM,-7%
same,growth inhibition,[3]; at 11.0 µM,52%
same,growth inhibition,[3]; at 33.0 µM,94% (active)
same,growth inhibition,[3]; at 100.0 µM,96% (active)
same,growth inhibition,[4]; at 1.2 µM,-9%
same,growth inhibition,[4]; at 3.7 µM,-18%
same,growth inhibition,[4]; at 11.0 µM,21%
same,growth inhibition,[4]; at 33.0 µM,89% (active)
same,growth inhibition,[4]; at 100.0 µM,90% (active)
same,growth inhibition,[5]; at 1.2 µM,-11%
same,growth inhibition,[5]; at 3.7 µM,-16%
same,growth inhibition,[5]; [17],23%
same,growth inhibition,[5]; at 11.0 µM,12%
same,growth inhibition,[5]; at 33.0 µM,94% (active)
same,growth inhibition,[5]; [18],95% (active)
same,growth inhibition,[5]; at 50.0 µM,86.5% (active)
same,growth inhibition,[5]; at 100.0 µM,93% (active)
same,growth inhibition,[6]; at 1.2 µM,-27%
same,growth inhibition,[6]; at 3.7 µM,-13%
same,growth inhibition,[6]; [17],-30%
same,growth inhibition,[6]; at 11.0 µM,5%
same,growth inhibition,[6]; at 33.0 µM,80% (active)
same,growth inhibition,[6]; [18],95% (active)
same,growth inhibition,[6]; at 50.0 µM,85.2% (active)
same,growth inhibition,[6]; at 100.0 µM,93% (active)
same,growth inhibition,[7]; at 1.2 µM,2%
same,growth inhibition,[7]; at 3.7 µM,4%
same,growth inhibition,[7]; at 11.0 µM,19%
same,growth inhibition,[7]; at 33.0 µM,76% (active)
same,growth inhibition,[7]; at 100.0 µM,91% (active)
same,growth inhibition,[8]; [17],3%
same,growth inhibition,[8]; [18],92% (active)
same,growth inhibition,[8]; at 50.0 µM,88% (active)
same,growth inhibition,[9]; at 1.2 µM,-23%
same,growth inhibition,[9]; at 3.7 µM,-8%
same,growth inhibition,[9]; at 11.0 µM,23%
same,growth inhibition,[9]; at 33.0 µM,94% (active)
same,growth inhibition,[9]; at 100.0 µM,92% (active)
same,growth inhibition,[10]; [17],13%
same,growth inhibition,[10]; [18],93% (active)
same,growth inhibition,[10]; at 50.0 µM,78.2% (active)
same,growth inhibition,[11]; at 1.2 µM,-16%
same,growth inhibition,[11]; at 3.7 µM,-11%
same,growth inhibition,[11]; [17],23%
same,growth inhibition,[11]; at 11.0 µM,46%
same,growth inhibition,[11]; at 33.0 µM,95% (active)
same,growth inhibition,[11]; [18],97% (active)
same,growth inhibition,[11]; at 50.0 µM,88.5% (active)
same,growth inhibition,[11]; at 100.0 µM,94% (active)
same,growth inhibition,[12]; at 1.2 µM,-4%
same,growth inhibition,[12]; at 3.7 µM,-4%
same,growth inhibition,[12]; at 11.0 µM,0%
same,growth inhibition,[12]; at 33.0 µM,68%
same,growth inhibition,[12]; at 100.0 µM,88% (active)
same,growth inhibition,[13]; at 1.2 µM,-19%
same,growth inhibition,[13]; at 3.7 µM,-7%
same,growth inhibition,[13]; at 11.0 µM,33%
same,growth inhibition,[13]; at 33.0 µM,91% (active)
same,growth inhibition,[13]; at 100.0 µM,92% (active)
same,growth inhibition,[14]; at 1.2 µM,-18%
same,growth inhibition,[14]; at 3.7 µM,-14%
same,growth inhibition,[14]; at 11.0 µM,60%
same,growth inhibition,[14]; at 33.0 µM,95% (active)
same,growth inhibition,[14]; at 100.0 µM,94% (active)
same,growth inhibition,[15]; [17],37%
same,growth inhibition,[15]; [18],96% (active)
same,growth inhibition,[15]; at 50.0 µM,85.5% (active)
same,growth inhibition,[16]; at 1.2 µM,-6%
same,growth inhibition,[16]; at 3.7 µM,-19%
same,growth inhibition,[16]; at 11.0 µM,19%
same,growth inhibition,[16]; at 33.0 µM,94% (active)
same,growth inhibition,[16]; at 100.0 µM,94% (active)
